According to the supplement of paper PMC4466140:

Assays:
Test in all cases: SPOT peptide array binding signal intensity (averaged, normalized) (arbitrary units (background-subtracted, floor 0; scale differs between SH3 domains)); higher = stronger binding of the SH3 domain to the peptide
AgAbp1 = molecular target: AgAbp1
Method in brief: (§1)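 Binding signal refers to normalized, background-subtracted spot intensity averaged over replicates, expressed in arbitrary units that differ between domains. GST-fused SH3 domains from four yeast species were incubated at 10 μg/ml overnight at 4°C on cellulose membranes of synthetic 15-mer peptides with cysteines replaced by serines. Bound protein was detected with anti-GST antibody, an HRP anti-mouse secondary and luminol, and quantified with Genespotter.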

AgBbc1 = molecular target: AgBbc1
Method in brief: as §1

AgBem1-D1 = molecular target: AgBem1-D1
Method in brief: as §1

AgBzz1-D1 = molecular target: AgBzz1-D1
Method in brief: as §1

AgBzz1-D2 = molecular target: AgBzz1-D2
Method in brief: as §1

AgCyk3 = molecular target: AgCyk3
Method in brief: as §1

AgFus1 = molecular target: AgFus1
Method in brief: as §1

AgHof1 = molecular target: AgHof1
Method in brief: as §1

AgHse1 = molecular target: AgHse1
Method in brief: as §1

AgLsb1 = molecular target: AgLsb1
Method in brief: as §1

AgLsb4 = molecular target: AgLsb4
Method in brief: as §1

AgMyo5 = molecular target: AgMyo5
Method in brief: as §1

AgNbp2 = molecular target: AgNbp2
Method in brief: as §1

AgRvs167 = molecular target: AgRvs167
Method in brief: as §1

AgSho1 = molecular target: AgSho1
Method in brief: as §1

AgSla1-D1-D2 = molecular target: AgSla1-D1-D2
Method in brief: as §1

AgSla1-D3 = molecular target: AgSla1-D3
Method in brief: as §1

CaAbp1-D1 = molecular target: CaAbp1-D1
Method in brief: as §1

CaAbp1-D2 = molecular target: CaAbp1-D2
Method in brief: as §1

CaBbc1 = molecular target: CaBbc1
Method in brief: as §1

CaBem1-D1 = molecular target: CaBem1-D1
Method in brief: as §1

CaBzz1-D1 = molecular target: CaBzz1-D1
Method in brief: as §1

CaBzz1-D2 = molecular target: CaBzz1-D2
Method in brief: as §1

CaCyk3 = molecular target: CaCyk3
Method in brief: as §1

CaFus1 = molecular target: CaFus1
Method in brief: as §1

CaHof1 = molecular target: CaHof1
Method in brief: as §1

CaHse1 = molecular target: CaHse1
Method in brief: as §1

CaLsb1 = molecular target: CaLsb1
Method in brief: as §1

CaLsb4 = molecular target: CaLsb4
Method in brief: as §1

CaMyo5 = molecular target: CaMyo5
Method in brief: as §1

CaNbp2 = molecular target: CaNbp2
Method in brief: as §1

CaRvs167 = molecular target: CaRvs167
Method in brief: as §1

CaRvs167-3 = molecular target: CaRvs167-3
Method in brief: as §1

CaSho1 = molecular target: CaSho1
Method in brief: as §1

CaSla1-D1-D2 = molecular target: CaSla1-D1-D2
Method in brief: as §1

CaSla1-D3 = molecular target: CaSla1-D3
Method in brief: as §1

ScAbp1 = molecular target: ScAbp1
Method in brief: as §1

ScBbc1 = molecular target: ScBbc1
Method in brief: as §1

ScBem1-D1 = molecular target: ScBem1-D1
Method in brief: as §1

ScBzz1-D1 = molecular target: ScBzz1-D1
Method in brief: as §1

ScBzz1-D2 = molecular target: ScBzz1-D2
Method in brief: as §1

ScCyk3 = molecular target: ScCyk3
Method in brief: as §1

ScFus1 = molecular target: ScFus1
Method in brief: as §1

ScHof1 = molecular target: ScHof1
Method in brief: as §1

ScHse1 = molecular target: ScHse1
Method in brief: as §1

ScLsb1 = molecular target: ScLsb1
Method in brief: as §1

ScLsb2 = molecular target: ScLsb2
Method in brief: as §1

ScLsb3 = molecular target: ScLsb3
Method in brief: as §1

ScLsb4 = molecular target: ScLsb4
Method in brief: as §1

ScMyo3 = molecular target: ScMyo3
Method in brief: as §1

ScMyo5 = molecular target: ScMyo5
Method in brief: as §1

ScNbp2 = molecular target: ScNbp2
Method in brief: as §1

ScPex13 = molecular target: ScPex13
Method in brief: as §1

ScRvs167 = molecular target: ScRvs167
Method in brief: as §1

ScSho1 = molecular target: ScSho1
Method in brief: as §1

ScSla1-D1-D2 = molecular target: ScSla1-D1-D2
Method in brief: as §1

ScSla1-D3 = molecular target: ScSla1-D3
Method in brief: as §1

SpAbp1-D1 = molecular target: SpAbp1-D1
Method in brief: as §1

SpBbc1 = molecular target: SpBbc1
Method in brief: as §1

SpBzz1-D1 = molecular target: SpBzz1-D1
Method in brief: as §1

SpBzz1-D2 = molecular target: SpBzz1-D2
Method in brief: as §1

SpCyk3 = molecular target: SpCyk3
Method in brief: as §1

SpHof1 = molecular target: SpHof1
Method in brief: as §1

SpHof1-2 = molecular target: SpHof1-2
Method in brief: as §1

SpHof1-3 = molecular target: SpHof1-3
Method in brief: as §1

SpHse1 = molecular target: SpHse1
Method in brief: as §1

SpLsb1 = molecular target: SpLsb1
Method in brief: as §1

SpLsb4 = molecular target: SpLsb4
Method in brief: as §1

SpMyo1 = molecular target: SpMyo1
Method in brief: as §1

SpNbp2 = molecular target: SpNbp2
Method in brief: as §1

SpPex13 = molecular target: SpPex13
Method in brief: as §1

SpRvs167 = molecular target: SpRvs167
Method in brief: as §1

SpSla1-D1-D2 = molecular target: SpSla1-D1-D2
Method in brief: as §1

SpSla1-D3 = molecular target: SpSla1-D3
Method in brief: as §1

## FYNRTAFQLPGDARV
AgAbp1
  SPOT peptide array binding signal intensity: 1.5
AgBbc1
  SPOT peptide array binding signal intensity: 0.5
AgBem1-D1
  SPOT peptide array binding signal intensity: ≤ 0
AgBzz1-D1
  SPOT peptide array binding signal intensity: 39.5
AgBzz1-D2
  SPOT peptide array binding signal intensity: 39
AgCyk3
  SPOT peptide array binding signal intensity: 2
AgFus1
  SPOT peptide array binding signal intensity: 12
AgHof1
  SPOT peptide array binding signal intensity: 12.2
AgHse1
  SPOT peptide array binding signal intensity: 18
AgLsb1
  SPOT peptide array binding signal intensity: 1140
AgLsb4
  SPOT peptide array binding signal intensity: ≤ 0
AgMyo5
  SPOT peptide array binding signal intensity: 9.5
AgNbp2
  SPOT peptide array binding signal intensity: ≤ 0
AgRvs167
  SPOT peptide array binding signal intensity: 1.83
AgSho1
  SPOT peptide array binding signal intensity: ≤ 0
AgSla1-D1-D2
  SPOT peptide array binding signal intensity: 1
AgSla1-D3
  SPOT peptide array binding signal intensity: 1
CaAbp1-D1
  SPOT peptide array binding signal intensity: 7
CaAbp1-D2
  SPOT peptide array binding signal intensity: ≤ 0
CaBbc1
  SPOT peptide array binding signal intensity: 3
CaBem1-D1
  SPOT peptide array binding signal intensity: 16
CaBzz1-D1
  SPOT peptide array binding signal intensity: 37.5
CaBzz1-D2
  SPOT peptide array binding signal intensity: 30.5
CaCyk3
  SPOT peptide array binding signal intensity: 5
CaFus1
  SPOT peptide array binding signal intensity: 21.5
CaHof1
  SPOT peptide array binding signal intensity: 0.5
CaHse1
  SPOT peptide array binding signal intensity: 2
CaLsb1
  SPOT peptide array binding signal intensity: 410
CaLsb4
  SPOT peptide array binding signal intensity: ≤ 0
CaMyo5
  SPOT peptide array binding signal intensity: 13.5
CaNbp2
  SPOT peptide array binding signal intensity: 22
CaRvs167
  SPOT peptide array binding signal intensity: ≤ 0
CaRvs167-3
  SPOT peptide array binding signal intensity: 3.5
CaSho1
  SPOT peptide array binding signal intensity: 11.5
CaSla1-D1-D2
  SPOT peptide array binding signal intensity: ≤ 0
CaSla1-D3
  SPOT peptide array binding signal intensity: ≤ 0
ScAbp1
  SPOT peptide array binding signal intensity: 2.5
ScBbc1
  SPOT peptide array binding signal intensity: 3.5
ScBem1-D1
  SPOT peptide array binding signal intensity: 0.5
ScBzz1-D1
  SPOT peptide array binding signal intensity: 22
ScBzz1-D2
  SPOT peptide array binding signal intensity: 36
ScCyk3
  SPOT peptide array binding signal intensity: 20
ScFus1
  SPOT peptide array binding signal intensity: ≤ 0
ScHof1
  SPOT peptide array binding signal intensity: ≤ 0
ScHse1
  SPOT peptide array binding signal intensity: 61.5
ScLsb1
  SPOT peptide array binding signal intensity: 554
ScLsb2
  SPOT peptide array binding signal intensity: 843
ScLsb3
  SPOT peptide array binding signal intensity: ≤ 0
ScLsb4
  SPOT peptide array binding signal intensity: ≤ 0
ScMyo3
  SPOT peptide array binding signal intensity: 40
ScMyo5
  SPOT peptide array binding signal intensity: 12.5
ScNbp2
  SPOT peptide array binding signal intensity: ≤ 0
ScPex13
  SPOT peptide array binding signal intensity: ≤ 0
ScRvs167
  SPOT peptide array binding signal intensity: ≤ 0
ScSho1
  SPOT peptide array binding signal intensity: 1
ScSla1-D1-D2
  SPOT peptide array binding signal intensity: ≤ 0
ScSla1-D3
  SPOT peptide array binding signal intensity: 1
SpAbp1-D1
  SPOT peptide array binding signal intensity: ≤ 0
SpBbc1
  SPOT peptide array binding signal intensity: 0.5
SpBzz1-D1
  SPOT peptide array binding signal intensity: 86
SpBzz1-D2
  SPOT peptide array binding signal intensity: ≤ 0
SpCyk3
  SPOT peptide array binding signal intensity: 2
SpHof1
  SPOT peptide array binding signal intensity: 4
SpHof1-2
  SPOT peptide array binding signal intensity: 1.5
SpHof1-3
  SPOT peptide array binding signal intensity: 22.5
SpHse1
  SPOT peptide array binding signal intensity: 21.5
SpLsb1
  SPOT peptide array binding signal intensity: 216
SpLsb4
  SPOT peptide array binding signal intensity: ≤ 0
SpMyo1
  SPOT peptide array binding signal intensity: 17.5
SpNbp2
  SPOT peptide array binding signal intensity: 2.5
SpPex13
  SPOT peptide array binding signal intensity: 2
SpRvs167
  SPOT peptide array binding signal intensity: ≤ 0
SpSla1-D1-D2
  SPOT peptide array binding signal intensity: ≤ 0
SpSla1-D3
  SPOT peptide array binding signal intensity: 0.5

## APKREAPKPPANTSP
AgAbp1
  SPOT peptide array binding signal intensity: 1
AgBbc1
  SPOT peptide array binding signal intensity: 112
AgBem1-D1
  SPOT peptide array binding signal intensity: 34
AgBzz1-D1
  SPOT peptide array binding signal intensity: 178
AgBzz1-D2
  SPOT peptide array binding signal intensity: 2.5
AgCyk3
  SPOT peptide array binding signal intensity: ≤ 0
AgFus1
  SPOT peptide array binding signal intensity: ≤ 0
AgHof1
  SPOT peptide array binding signal intensity: 6
AgHse1
  SPOT peptide array binding signal intensity: ≤ 0
AgLsb1
  SPOT peptide array binding signal intensity: 4.5
AgLsb4
  SPOT peptide array binding signal intensity: ≤ 0
AgMyo5
  SPOT peptide array binding signal intensity: 265
AgNbp2
  SPOT peptide array binding signal intensity: 382
AgRvs167
  SPOT peptide array binding signal intensity: ≤ 0
AgSho1
  SPOT peptide array binding signal intensity: ≤ 0
AgSla1-D1-D2
  SPOT peptide array binding signal intensity: ≤ 0
AgSla1-D3
  SPOT peptide array binding signal intensity: 8
CaAbp1-D1
  SPOT peptide array binding signal intensity: 6
CaAbp1-D2
  SPOT peptide array binding signal intensity: 11
CaBbc1
  SPOT peptide array binding signal intensity: 251
CaBem1-D1
  SPOT peptide array binding signal intensity: 14
CaBzz1-D1
  SPOT peptide array binding signal intensity: 2040
CaBzz1-D2
  SPOT peptide array binding signal intensity: 2090
CaCyk3
  SPOT peptide array binding signal intensity: ≤ 0
CaFus1
  SPOT peptide array binding signal intensity: 18
CaHof1
  SPOT peptide array binding signal intensity: ≤ 0
CaHse1
  SPOT peptide array binding signal intensity: 1.5
CaLsb1
  SPOT peptide array binding signal intensity: ≤ 0
CaLsb4
  SPOT peptide array binding signal intensity: ≤ 0
CaMyo5
  SPOT peptide array binding signal intensity: 1.75
